# Measurements reported in PubChem BioAssay (Tox21).
# Results filed as inconclusive are left out. Entries that show only a call come without a potency. A number with no mark means an inactive call. The source made the active and inactive calls. Unless noted, the call rests on the fitted dose curve; in most records, active means well fitted curve in the direction sought with a large enough effect in the repeat runs; inconclusive means weak or mixed curves; inactive means no such curve, though single readings can be large; an effect the other way counts as inactive or inconclusive.
# Experiments:
# [1] = qHTS assay to identify small molecule agonists of the RXR signaling pathway - cell viability counter screen (AID 1159529); further: nearly all actives have a fitted effect of over 50% in size; further: potency means the concentration at half of the fitted maximal effect;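 on activity change, negative = cytotoxicity: HEK 293T cells carrying an RXR-alpha UAS beta-lactamase reporter; series mostly up to about 77 µM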
# Summary of the method: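 Counter screen: CellTiter-Glo luminescence. Cells: RXR-alpha-UAS-bla HEK 293T. Medium: 2% charcoal-stripped FBS. Treatment: 16 h, 37 C. Reagent incubation: 30 min, RT.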
# [2] = qHTS assay to identify small molecule antagonists of the retinoid acid receptor (RAR) signaling pathway - cell viability counter screen (AID 1159551); further: nearly all actives have a fitted effect of over 35% in size; further: potency means the concentration at half of the fitted maximal effect
# Summary of the method: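 Cytotoxicity counter screen: ATP content quantified by CellTiter-Glo luminescence in C3RL4 cells treated 6 hr at 37 C with compound and retinol (1 uM final). Cells plated at 1,000/well and cultured overnight before dosing.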
# [3] = qHTS assay to identify small molecule antagonists of the retinoic acid receptor (RAR) signaling pathway (AID 1159552; further: nearly all actives have a fitted effect of over 50% in size; further: potency means the concentration at half of the fitted maximal effect)
# Summary of the method: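 Antagonism of retinol-induced RARE reporter activity was measured in C3RL4 cells. Exposure to compounds and 1 uM final retinol lasted 6 hr at 37 C, with luminescence as endpoint.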
# [4] = qHTS assay to identify small molecule agonists of the retinoic acid receptor (RAR) signaling pathway (AID 1159553); further: potency means the concentration at half of the fitted maximal effect
# Summary of the method: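 Luminescence was measured 30 min after luciferase reagent addition at room temperature. Before that, C3RL4 reporter cells (1,000 per well, plated overnight) were treated with compound for 6 hr at 37 C and 5% CO2.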
# [5] = qHTS assay to identify small molecule antagonists of the estrogen related receptor (ERR) signaling pathway from Tox21 library - cell viability counter screen (AID 1224834); further: nearly all actives have a fitted effect of over 30% in size; further: potency means the concentration at half of the fitted maximal effect
# Summary of the method: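 CellTiter-Fluor fluorescence, read after 30 min at 37 C, measures viability of ERR cells. Cells plated at 2,000/well and incubated 6 h before pin-tool compound addition, then exposed 17.5 hours at 37 C.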
# [6] = biological target: Luciferin 4-monooxygenase (Photinus pyralis) (UniProt P08659); assay: qHTS assay to identify small molecule inhibitors of firefly luciferase (AID 1224835); further: nearly all actives have a fitted effect of over 25% in size; further: potency means the concentration at half of the fitted maximal effect; on activity change, negative = inhibition: series mostly up to about 120 µM
# Luciferin 4-monooxygenase (Photinus pyralis), sequence (P08659 whole entry, looked up): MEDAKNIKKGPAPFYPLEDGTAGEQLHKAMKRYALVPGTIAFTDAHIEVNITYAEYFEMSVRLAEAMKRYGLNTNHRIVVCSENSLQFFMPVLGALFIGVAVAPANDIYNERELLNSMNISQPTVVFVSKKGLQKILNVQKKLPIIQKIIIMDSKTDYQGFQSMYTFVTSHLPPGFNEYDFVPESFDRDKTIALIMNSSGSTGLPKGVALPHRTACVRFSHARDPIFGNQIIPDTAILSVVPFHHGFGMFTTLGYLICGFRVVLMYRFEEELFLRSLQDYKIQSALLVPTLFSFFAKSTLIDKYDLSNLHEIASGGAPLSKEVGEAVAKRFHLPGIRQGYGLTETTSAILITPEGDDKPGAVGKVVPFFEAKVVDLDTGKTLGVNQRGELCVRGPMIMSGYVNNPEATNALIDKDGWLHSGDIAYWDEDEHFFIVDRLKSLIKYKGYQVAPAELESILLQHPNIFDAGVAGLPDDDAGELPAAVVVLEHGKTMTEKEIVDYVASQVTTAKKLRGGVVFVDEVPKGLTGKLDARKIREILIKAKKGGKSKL
# Summary of the method: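 Quantitative HTS format; KM concentrations of both substrates. Purified P. pyralis FLuc activity quantified from luminescence images.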
# [7] = qHTS assay to identify small molecule agonists of the constitutive androstane receptor (CAR) signaling pathway - cell viability counter screen (AID 1224836); further: nearly all actives have a fitted effect of over 45% in size; further: potency means the concentration at half of the fitted maximal effect; on viability change, negative = cytotoxic: series mostly up to about 92 µM
# Summary of the method: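 Double-stable HepG2 hepatoma cells (hCAR plus CYP2B6-2.2kb) are treated for 23 h at 37 C with test compounds in 15-point concentration series. PK11195 at 0.75 uM final is co-added. Cell viability is quantified by CellTiter-Fluor.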
# [8] = qHTS assay to identify small molecule antagonists of the constitutive androstane receptor (CAR) signaling pathway - cell viability counter screen (AID 1224837); further: nearly all actives have a fitted effect of over 45% in size; further: potency means the concentration at half of the fitted maximal effect; on activity change, negative = cytotoxicity: series mostly up to about 92 µM
# Summary of the method: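 Cytotoxicity counter-screen: CellTiter-Fluor fluorescence after 23 h compound exposure (15-point qHTS) in double-stable HepG2-CYP2B6-hCAR cells, with 50 nM CITCO added.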
# [9] = qHTS assay to identify small molecule antagonists of the estrogen related receptor signaling pathway with the pleiotropic PPARgamma coactivator (PGC) from Tox21 10K library - cell viability counter screen (AID 1224840; active means well fitted cell-killing curve with a large enough effect in the repeat runs, not every such curve was filed as active; further: nearly all actives have a fitted effect of over 40% in size; further: potency means the concentration at half of the fitted maximal effect)
# Summary of the method: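 Counter-screen for cytotoxicity: after 17.5 h compound exposure at 37 C, CellTiter-Fluor reagent added to PGC/ERR cells for 30 min and fluorescence read. Cells were seeded at 2,000 per well 6 h before dosing.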
# [10] = qHTS assay to identify small molecule antagonists of the estrogen related receptor signaling pathway with the pleiotropic PPARgamma coactivator (PGC) from Tox21 10K library (AID 1224841; call rule not given here; further: actives are mostly falling curves and most rising ones were filed inactive; nearly all actives have a fitted effect of over 50% in size; further: potency means the concentration at half of the fitted maximal effect; on activity, negative = inhibition: series mostly up to about 92 µM)
# Summary of the method: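 Luminescence (One-Glo, 30 min at room temperature) after 18 h compound treatment at 37 C of PGC/ERR reporter cells plated at 2,000 cells/well and settled 6 h beforehand.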
# [11] = qHTS assay to identify small molecule agonists of the estrogen related receptor signaling pathway with the pleiotropic PPARgamma coactivator (PGC) from Tox21 10K library (AID 1224842); further: nearly all actives have a fitted effect of over 15% in size
# Summary of the method: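 PGC/ERR reporter cells (NTP line) were seeded 2,000 per well, rested 6 h at 37 C/5% CO2, then pin-dosed with compounds in DMSO for 18 h at 37 C; luciferase read by One-Glo luminescence after 30 min at room temperature.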
# [12] = biological target: Thyrotropin receptor (Homo sapiens) (UniProt P16473); assay: qHTS assay to identify small molecule agonists of the thyroid stimulating hormone receptor (TSHR) signaling pathway (AID 1224843; calls by dose curve; further: nearly all actives have a fitted effect of over 45% in size; further: potency means the concentration at half of the fitted maximal effect)
# Thyrotropin receptor (Homo sapiens), sequence (P16473 whole entry, looked up): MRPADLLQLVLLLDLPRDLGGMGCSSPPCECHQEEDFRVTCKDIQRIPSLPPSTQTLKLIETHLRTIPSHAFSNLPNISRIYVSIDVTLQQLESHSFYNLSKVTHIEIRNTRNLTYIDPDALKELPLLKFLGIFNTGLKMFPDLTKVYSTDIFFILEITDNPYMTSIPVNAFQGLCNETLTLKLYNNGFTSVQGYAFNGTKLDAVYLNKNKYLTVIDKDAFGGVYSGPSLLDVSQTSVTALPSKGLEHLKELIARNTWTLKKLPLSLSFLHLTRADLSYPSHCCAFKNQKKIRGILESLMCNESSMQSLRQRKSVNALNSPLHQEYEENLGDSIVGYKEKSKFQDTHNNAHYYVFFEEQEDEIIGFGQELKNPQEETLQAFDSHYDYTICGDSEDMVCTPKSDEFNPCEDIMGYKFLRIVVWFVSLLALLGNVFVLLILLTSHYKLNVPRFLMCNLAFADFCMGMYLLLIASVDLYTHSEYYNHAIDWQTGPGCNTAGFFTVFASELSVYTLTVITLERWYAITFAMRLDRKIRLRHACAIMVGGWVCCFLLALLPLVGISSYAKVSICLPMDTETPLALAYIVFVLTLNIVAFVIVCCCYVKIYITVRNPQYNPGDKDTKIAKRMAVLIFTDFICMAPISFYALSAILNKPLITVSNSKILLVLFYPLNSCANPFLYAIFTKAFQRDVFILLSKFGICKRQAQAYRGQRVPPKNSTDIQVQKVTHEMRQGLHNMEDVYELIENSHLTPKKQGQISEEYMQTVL
# Summary of the method: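 Compounds are titrated over 15 concentrations, in triplicate, onto TSHR-HEK293 cells seeded at 800/well. Plates sit 30 min at room temperature before cAMP-d2 and anti-cAMP cryptate are added; signal is read after a further hour.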
# [13] = biological target: Nuclear receptor subfamily 1 group I member 3 (Homo sapiens) (UniProt Q14994); assay: qHTS assay to identify small molecule antagonists of the constitutive androstane receptor (CAR) signaling pathway (AID 1224838);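 further: HepG2 cells stably expressing hCAR with CYP2B6 luciferase reporter stimulated by CITCO; nearly all actives have a fitted effect of over 40% in size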; further: potency means the concentration at half of the fitted maximal effect
# Nuclear receptor subfamily 1 group I member 3 (Homo sapiens), sequence (Q14994 whole entry, looked up): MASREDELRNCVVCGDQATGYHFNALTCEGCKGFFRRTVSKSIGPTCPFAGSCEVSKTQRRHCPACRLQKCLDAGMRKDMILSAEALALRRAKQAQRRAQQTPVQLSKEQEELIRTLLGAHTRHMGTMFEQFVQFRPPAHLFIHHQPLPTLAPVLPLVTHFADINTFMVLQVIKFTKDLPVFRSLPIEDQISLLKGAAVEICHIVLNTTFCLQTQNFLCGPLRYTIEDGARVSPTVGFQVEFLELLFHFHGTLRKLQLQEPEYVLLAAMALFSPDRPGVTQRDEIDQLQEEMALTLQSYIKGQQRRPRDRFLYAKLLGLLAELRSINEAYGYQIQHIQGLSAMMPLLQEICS
# Summary of the method: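 Antagonism measured as luciferase signal (ONE-Glo, 30 min, room temperature) in CAR-stimulated cells: HepG2-CYP2B6-hCAR double-stable line exposed 24 hr at 37 C to compound in a 15-point series plus 50 nM CITCO.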
# [14] = biological target: Nuclear receptor subfamily 1 group I member 3 (Homo sapiens) (UniProt Q14994); assay: qHTS assay to identify small molecule agonists of the constitutive androstane receptor (CAR) signaling pathway (AID 1224839);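 further: HepG2 cells stably carrying human CAR and a CYP2B6 luciferase reporter; series mostly up to about 92 µM; nearly all actives have a fitted effect of over 15% in size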
# Summary of the method: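 Readout: firefly luciferase luminescence via ONE-Glo. System: HepG2 double-stable for hCAR and CYP2B6-2.2kb. Conditions: 15-point compound titration, PK11195 at 0.75 uM final, 24 h incubation.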
smiles,measurement,setting,value
O=C(OCC(COC(=O)c1ccccc1)(COC(=O)c1ccccc1)COC(=O)c1ccccc1)c1ccccc1,Potency,[1],inactive
same,Potency,[2],inactive
same,Potency,[3],inactive
same,Potency,[4],inactive
same,Potency,[5],inactive
same,Potency,[6],inactive
same,Potency,[7],inactive
same,Potency,[8],inactive
same,Potency,[9],inactive
same,Potency,[10],inactive
same,Potency,[11],inactive
same,Potency,[12],inactive
CC(C)(C)C(=O)OCOC(=O)C1N2C(=O)CC2S(=O)(=O)C1(C)C (stereo unspecified),Potency,[1],inactive
same,Potency,[2],inactive
same,Potency,[3],inactive
same,Potency,[4],inactive
same,Potency,[5],inactive
same,Potency,[6],inactive
same,Potency,[7],inactive
same,Potency,[8],inactive
same,Potency,[9],inactive
same,Potency,[12],inactive
Cc1ccc2oc(CN(Cc3ccccc3)C(=O)Nc3c(F)cc(F)cc3F)c(-c3ccc(Cl)cc3)c2c1,Potency,[1],inactive
same,Potency,[2],inactive
same,Potency,[3],inactive
same,Potency,[4],inactive
same,Potency,[5],inactive
same,Potency,[6],inactive
same,Potency,[7],inactive
same,Potency,[8],inactive
same,Potency,[9],inactive
same,Potency,[11],inactive
same,Potency,[12],inactive
O=C(N/N=C/c1ccccc1O)c1ccncc1,Potency,[1],inactive
same,Potency,[2],inactive
same,Potency,[3],inactive
same,Potency,[4],29.8 µM (active)
same,Potency,[5],9.44 µM (active)
same,Potency,[6],27.5 µM (active)
same,Potency,[7],inactive
same,Potency,[8],inactive
same,Potency,[13],inactive
same,Potency,[14],inactive
same,Potency,[11],inactive
same,Potency,[12],inactive
C=CC(=O)OCC(CO)(COCC(COC(=O)C=C)(COC(=O)C=C)COC(=O)C=C)COC(=O)C=C,Potency,[1],8.6 µM (active)
same,Potency,[2],53.8 µM (active)
same,Potency,[3],7.6 µM (active)
same,Potency,[4],0.957 µM (active)
same,Potency,[5],4.8 µM (active)
same,Potency,[6],inactive
same,Potency,[7],6.78 µM (active)
same,Potency,[8],6.04 µM (active)
same,Potency,[13],5.38 µM (active)
same,Potency,[14],inactive
same,Potency,[9],3.4 µM (active)
same,Potency,[12],6.04 µM (active)
CC(NN)c1ccccc1 (stereo unspecified),"activity change, negative = cytotoxicity",[1],-0.339% [at 15.8 µM]
same,"activity change, negative = cytotoxicity",[2],1.08% [at 19 µM]
same,"activity, negative = inhibition",[3],37.3% [at 19 µM]
same,Potency,[4],inactive
same,"viability change, negative = cytotoxic",[5],6.9% [at 19 µM]
same,"activity change, negative = inhibition",[6],-10.4% [at 23.6 µM]
same,"viability change, negative = cytotoxic",[7],-0.8% [at 19 µM]
same,"activity change, negative = cytotoxicity",[8],5.95% [at 19 µM]
same,"activity, negative = inhibition",[13],27.3% [at 19 µM]
same,"viability change, negative = cytotoxic",[9],-1.05% [at 19 µM]
same,activation,[12],-0.741% [at 19 µM]
Cc1cc(N)c(S(=O)(=O)O)cc1Cl,Potency,[1],inactive
same,Potency,[2],inactive
same,Potency,[3],inactive
same,Potency,[4],inactive
same,Potency,[5],inactive
same,Potency,[6],inactive
same,Potency,[7],inactive
same,Potency,[8],inactive
same,Potency,[9],inactive
same,Potency,[10],inactive
same,Potency,[11],inactive
same,Potency,[12],inactive
N=C1C=CC(=C(c2ccc(N)cc2)c2ccc(N)cc2)C=C1,Potency,[1],inactive
same,Potency,[2],19.3 µM (active)
same,Potency,[3],13.7 µM (active)
same,Potency,[4],inactive
same,Potency,[5],21.7 µM (active)
same,Potency,[6],20 µM (active)
same,Potency,[7],34.4 µM (active)
same,Potency,[8],27.3 µM (active)
same,Potency,[14],inactive
same,Potency,[10],3.44 µM (active)
same,Potency,[11],inactive
